Measurements taken from PubChem BioAssay AID592 (National Center for Advancing Translational Sciences (NCATS), 2007).
Out of some 59,000 compounds screened, fewer than 10 were called active. No rule for the calls is given here. Not all results are given here.

experiment: qHTS Assay for Spectroscopic Profiling in A647 Spectral Region; conditions: Compound fluorescence, A647 channel (570/671 nm), Tris buffer; hits give high values
Description: NIH Molecular Libraries Screening Centers Network [MLSCN] NIH Chemical Genomics Center [NCGC] […] Occasionally, the artifactual effect may originate from the compounds own spectral or other biophysical properties which generally tend to track its assay concentration. Pre-screening/profiling the library with respect to the compounds spectral properties should help one exclude false positives early on. While the most informative fluorescent profiling data set is obtained by performing a full excitation and emission scan of each well by using a monochromator-based plate reader, such an approach is practical only on a very limited scale as scanning each well requires long time. An alternative approach, applied here, is to perform plate reader scans using selected excitation and emission wavelength pairs to generate a multidimensional relational database that correlates compound concentration and the respective relative fluorescence intensity at a given wavelength set. A standard curve of Alexa 647 (A647) present on each plate as six-point concentration series, was used to compute a normalized fluorescence response, termed dye-equivalent concentration, for each compound at each concentration.
NCGC Assay Protocol Summary: Buffer: 100 mM Tris buffer, pH 8.0 Dye standard plate: The wells in columns 1 through 4 of a Kalypsys polypropylene 1536-well compound plate were filled with standard solutions of fluorophore corresponding to the spectral region of interest. Solutions of A647 were placed in the following wells: AC1, AD1: 3 mM, AC2, AD2: 300 uM, AC3, AD3: 30 uM, AC4, AD4: zero (DMSO), AE1, AF1: 3 uM, AE2, AF2: 900 nM, AE3, AF3: 300 nM, AE4, AF4: zero (DMSO). Assay Steps: Six uL of buffer were dispensed to 1536-well Greiner black plates. Compounds and dye standards (23 nL) were transferred via Kalypsys PinTool. The plates were incubated for 15 min at room temperature, and then read on ViewLux (Perkin-Elmer) High-throughput CCD imager using 570 nm and 671 nm excitation and emission filter set. Keywords: NIH Roadmap, MLSCN, MLI, MLSMR, qHTS, NCGC, A647, A-647, Fluorescent Profiling.

Max dye-equivalent concentration, inactive:
O=c1c(-c2cccs2)nc2cnc(Oc3ccccc3)nc2n1-c1ccccc1 2.8 nM
COc1cc(C2C3C(=O)N(c4ccccc4)C(=O)C3ON2c2ccccc2)ccc1O (stereo unspecified) 30 nM
COc1ccc2oc(=O)c(C(=O)O)cc2c1 1 nM
O=C1N(Cc2ccc3c(c2)OCO3)c2ccccc2C1(O)c1c[nH]c2ccccc12 (stereo unspecified) 1 nM
O=C1CCC(C(=O)Nc2ccc(OC(F)F)cc2)N1 (stereo unspecified) 1 nM
CC(=O)N1CCC2(CCCN(c3ncccn3)C2)CC1 1 nM
Cc1ccccc1Nc1nnc(C)c(=O)[nH]1 45 nM
Cc1ccc(-n2c(N)c(C(=O)N3CCOCC3)sc2=S)c(C)c1 1 nM
CC(=O)OC(C(=O)NC1CCCCC1)c1ccccc1 (stereo unspecified) 30 nM
NC(=O)C1CCN(C(=O)c2ccc(C(F)(F)F)cc2)CC1 1 nM
COc1cccc(Cn2c(=O)c(C)nc3cnc(Oc4ccccc4)nc32)c1 1 nM
Cc1cccc(NC(=O)c2ccccc2NC(=O)C(C)(C)C)n1 39 nM
CCc1ccccc1NC1c2ccccc2C(=O)N1c1cccnc1 (stereo unspecified) 11 nM
CCOC(=O)c1c(C)nc(-c2ccccc2)nc1NC(=O)C(C)C 1 nM
Cc1nc(NCc2ccccc2)c(C(N)=O)c2c1COC(C)(C)C2 37 nM
COc1ccccc1CNC(=O)CCCn1c(=O)c2ccccc2n(CC(=O)NC2CCCC2)c1=O 28 nM
O=C(c1cccs1)N1CCN(C(=O)N2CCOCC2)CC1 9.6 nM
CC1Cc2nc(SCC(=O)Nc3ccccc3F)n(C)c(=O)c2S1 (stereo unspecified) 1 nM
COc1ccc2nccc(C(=O)O)c2c1 1 nM
CCn1c(=N)c(S(=O)(=O)c2ccc(F)cc2)cc2c(=O)n3ccccc3nc21 1.8 nM
O=C(CCCN1C(=O)CSc2ncccc21)N1CCN(c2cccc(C(F)(F)F)c2)CC1 6.4 nM
COc1ccc(C(=O)Nc2cccnc2)cc1C(=O)Nc1cccnc1 1.5 nM
OCCCN1c2ccccc2Nc2nnc(-c3ccccc3)cc21 20 nM
CCOC(=O)c1[nH]cnc1C(=O)NC1CCCCC1 1 nM
ClC(Cl)(Cl)C(N1CCN(c2ccccc2)CC1)N1CCN(c2ccccc2)CC1 1 nM
CN(Cc1ccco1)c1cc(-c2ccccc2C(F)(F)F)ncn1 1 nM
CC(=O)Oc1cccc(N2C(=O)CC(Nc3ccc(N4CCOCC4)cc3)C2=O)c1 (stereo unspecified) 1 nM
Cn1c(=O)[nH]c(=O)c2c1nc(N(CCO)Cc1ccccc1)n2Cc1ccccc1Cl 78 nM
Cn1cccc1C(=O)N1CCC2(CC1)CN(c1cccc(-c3ccccc3)c1)C2 18 nM
CCCCn1c(=S)[nH]c2ncccc2c1=O 1 nM
CC1(C)SC2c3ccccc3C(=O)N2[C@@H]1C(=O)NCc1ccco1 (stereo partly specified) 1 nM
O=C(O)CN1C(=O)CC(Cc2ccccc2)C1=O (stereo unspecified) 1 nM
O=C(Cc1c(F)cccc1Cl)N1CCN(C(=O)c2ccco2)CC1 7.2 nM
CCCn1c(=O)c2[nH]c(-c3ccc(OCC(=O)NCCN)cc3)nc2n(CCC)c1=O 50 nM
O=c1[nH]c(=O)c2nc3ccccc3nc2[nH]1 49 nM
Cc1nc2nc3c(cn2n1)C(=O)CC(c1ccccc1)C3 (stereo unspecified) 28 nM
CSCC[C@H](NC(=O)NCc1cccs1)C(=O)O 3.7 nM
CN(C(=O)COc1nnc(-c2cccs2)c(-c2cccs2)n1)c1ccccc1 1 nM
Cc1cc(N2C(=O)C(=O)/C(=C(/O)c3ccccc3)C2c2cccc(Br)c2)no1 (stereo unspecified) 1.8 nM
C/C(N)=C(\C#N)C(=O)NCCc1ccccn1 39 nM
CCc1nnc(NC(=O)c2nc3nccc(C)n3n2)s1 18 nM
N#Cc1ccc(CSc2nnc(-c3ccccn3)n2-c2ccc(Cl)cc2)cc1 2.1 nM
Clc1ccc(C=Nc2ccc3c(c2)Cc2ccccc2-3)c(Cl)c1 3.2 nM
CN(C)CCCNC(=O)c1ccc2[nH]c3ccccc3c2c1 3 nM
CC(C)CSC[C@@H]1O[C@H](n2cnc3c(N)nccc32)[C@H](O)[C@@H]1O 13 nM
Cc1ccccc1Nc1nc(N)nc(CN2CCN(c3ccccn3)CC2)n1 44 nM
COc1ccc(C(c2nnnn2Cc2cccs2)N2CCN(c3ccccc3)CC2)cc1OC (stereo unspecified) 11 nM
COC(=O)CNC(=O)c1ccc2c(c1)S(=O)(=O)c1ccccc1C2=O 6.7 nM
O=C(O)c1ccc(C(=O)c2ccccc2C(=O)O)cc1C(=O)O 3.2 nM
O=C(O)CSCNC(=O)CC12CC3CC(CC(C3)C1)C2 1.2 nM
COc1cc(C(=O)N(Cc2ccc(N(C)C)cc2)C2CCS(=O)(=O)C2)cc(OC)c1OC (stereo unspecified) 8.2 nM
O=S(=O)(/C=C/c1ccccc1)NCCc1ccccn1 23 nM
Fc1ccccc1C(c1nnnn1Cc1ccc2c(c1)OCO2)N1CCN(Cc2ccccc2)CC1 (stereo unspecified) 3.5 nM
Cc1cc(C)nc(SCc2nnc(SCC(=O)OC3CCCCC3)o2)n1 1 nM
Cc1csc(NC(=O)C2CCCN2C(=O)OCC(C)C)n1 (stereo unspecified) 15 nM
N=C(CC(=O)Nc1ccccn1)c1ccccc1 36 nM
Cc1oc(C)c(C(=O)NCCCC(=O)O)c1C(=O)NCCCC(=O)O 15 nM
Cc1c(O)c(Br)c(C)c(O)c1Br (tested in a mixture with another compound) 36 nM
O=C1c2ccccc2C(=O)N1CCCSc1ccccc1 1 nM
Cc1ccc(NC(=O)C2CCCN(S(=O)(=O)c3c(C)noc3C)C2)c(C)c1 (stereo unspecified) 5.9 nM
CCCNS(=O)(=O)c1ccc(CCC(=O)NCc2cccnc2)cc1 46 nM
Cn1c(=O)[nH]c(=O)c2c1nc(CN(Cc1ccccc1)Cc1ccccc1)n2CCN1CCOCC1 2 nM
CCn1c(=O)cc(SCC(=O)NCc2ccc3c(c2)OCO3)c2ccccc21 34 nM
CCc1cc2c(=O)c(-c3ccon3)c(N)oc2cc1OC 23 nM
N#Cc1cccc(NC(=O)CCC2CCCC2)c1 1 nM
Cc1nnc(SCc2ccc(C(=O)c3ccc(Cl)cc3)o2)n1-c1ccccc1 1.7 nM
Cn1c2ccccc2c2c(C(=O)N3CCN(c4ccc(F)cc4)CC3)cn(C3CCCC3)c(=O)c21 2.8 nM
CCn1c(Cc2ccccc2)nnc1SCc1nc2ccccc2c(=O)[nH]1 3.7 nM
CCCOc1ccc(-c2nc(N)n[nH]2)cc1 1 nM
Cc1nnc(SCC(=O)N2CCc3ccccc32)n1-c1ccccc1 30 nM
O=C(Nc1c[nH]c(=O)[nH]c1=O)Oc1ccccc1 1 nM
COC(=O)c1c(NC(=O)CSc2nncs2)sc2c1CCCCC2 57 nM
CCCCN(CCCC)C(=O)CCS(=O)(=O)c1ccc2c(c1)n(C)c(=O)c(=O)n2C 16 nM
COc1cc(NS(=O)(=O)c2ccc(NC(C)=O)cc2)cc(OC)c1 2 nM
COc1ccc(S(=O)(=O)N2CCN(c3ncnc4c(-c5ccccc5)nsc34)CC2)cc1 45 nM
C#CCN1C(=O)C(O)(CC(=O)c2cc(OC)ccc2OC)c2ccccc21 (stereo unspecified) 44 nM
COc1ccc2c(c1)C(C)=CC(C)(C)N2C(=O)CNCc1ccc2c(c1)OCO2 27 nM
CN(C)Cc1c(C#N)c2ccccc2n1C 1 nM
CN1CCCC(OC(=O)COc2ccc(Br)cc2)C1 (stereo unspecified) 2.1 nM
Fc1ccc2nc(Nc3nc4c(s3)CCCC4)sc2c1 34 nM
Cc1n[nH]c(C)c1S(=O)(=O)N1CCCC(C(=O)NCC2COc3ccccc3O2)C1 (stereo unspecified) 15 nM
CCON=C1C(C)(C)C(C)(C)C(C)(C)C1(C)C 1 nM
CC(C)c1ccc(N2CC(C(=O)Nc3nccs3)CC2=O)cc1 (stereo unspecified) 1 nM
Cc1nc(NC(=O)CCC(=O)O)sc1C(=O)N(C)C 1 nM
Cc1nc2ncnn2c(C)c1CCC(=O)N1CCN(C(=O)c2ccco2)CC1 1 nM
CN1CCc2c(sc3c2c(NCc2ccco2)nc2nnnn23)C1 1 nM
CCN(C(=O)CSc1ncn[nH]1)c1cccc2ccccc12 1 nM
Cc1nn(-c2ccccc2)c2sc(C(=O)N(Cc3ccco3)C(C)C(=O)NC(C)(C)C)cc12 (stereo unspecified) 1 nM
COc1ccc2c(c1)CCc1c(C(=O)Nc3c(C)n(C)n(-c4ccccc4)c3=O)noc1-2 1 nM
Cc1cc2ccccc2n2c(SCC(=O)N3CCN(C(=O)c4ccco4)CC3)nnc12 3.8 nM
CCSc1nc2c(c(=O)[nH]1)C(c1cccnc1)C(C(=O)OC(C)C)=C(C)N2 (stereo unspecified) 29 nM
